# A selection: hits, their analogues and other compounds. The true share with any hit is near 14%.
# Sm TGR inh: S. mansoni TGR enzyme inhibition; purified TGR, DTNB reduction, TNB absorbance 405 nm; AID 485364; Potency, µM (top dose mostly 114 µM), for the others: at the top dose activity change, negative = inhibition, actives largely listed as inhibitors; hit rate 3% among 360,000; Q962Y6; also: potency is read from the fitted curve at half-maximal effect; nearly all actives have a fitted effect of over 60% in size
#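 TGR 20 nM + NADPH 100 uM (dispensed conc.), cpd preinc 15 min RT; start with NADPH (500 uM addition) then DTNB (15 mM addition). Kinetic TNB absorbance, 405 nm filter. Four-parameter Hill fit across titration.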
# Pf growth 48h: P. falciparum growth inhibition at 48 hours (one generation) | P. falciparum luciferase growth in erythrocytes, 48 h | AID 504832 | Potency, µM (doses to about 28.7 µM), for the others: top-dose activity change, negative = inhibition, actives largely listed as inhibitors | hit rate 5.9% among 310,000; also: potency is read from the fitted curve at half-maximal effect
#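 Erythrocytes infected with P. falciparum carrying an integrated firefly luciferase reporter (2% hematocrit, 0.1% parasitemia final) were exposed to compounds in RPMI 1640 with 0.5% Albumax at 37 C, 5% CO2. Growth inhibition was scored as reduced luminescence.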
# HCMV antiviral: blocks human cytomegalovirus replication; HFF cells, HCMV-luciferase reporter, 72 h; hits give low values; activity change, negative = inhibition, % at 57.5 µM; hit rate 4.5% among 410,000; AID 1259415; in the data active = activity change below about -60%; inconclusive = no clear call, values can overlap the other calls; inactive = above about -39%
#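 Screen run at 2 compound doses on HFFs infected with reporter HCMV, MOI 1 PFU/cell. Luciferase activity from cell lysates at 72 h post infection gave inhibition relative to buffer-only and Salinomycin wells.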
# FBPA Giardia inh: Giardia lamblia aldolase inhibition. AID 2451. hit rate 0.71% among 290,000. Potency, µM (series often up to 59.6 µM), for the others: at the highest dose activity, negative = inhibition, hits mostly inhibitors. purified Giardia FBPA; also: potency is read from the fitted curve at half-maximal effect; nearly all actives have a fitted effect of over 55% in size
# Target sequence (A8B2U2 whole entry, looked up): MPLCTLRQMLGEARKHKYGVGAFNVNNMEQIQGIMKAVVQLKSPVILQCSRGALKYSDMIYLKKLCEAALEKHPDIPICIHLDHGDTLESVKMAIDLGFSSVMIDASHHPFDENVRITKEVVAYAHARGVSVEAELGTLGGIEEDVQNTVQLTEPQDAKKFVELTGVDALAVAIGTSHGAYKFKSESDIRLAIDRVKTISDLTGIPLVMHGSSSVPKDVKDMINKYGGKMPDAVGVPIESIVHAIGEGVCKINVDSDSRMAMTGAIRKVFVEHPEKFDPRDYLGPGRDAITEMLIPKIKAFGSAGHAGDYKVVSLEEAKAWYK
#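 Giardia FBPA (40 nM reagent) was preincubated 10 min at RT with compound (up to 57.5 uM final), then substrate plus GAPDH/TPI/NAD/arsenate coupling system with diaphorase/resazurin was added; resorufin fluorescence (525/598 nm) was read after 20 min.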
# Pf growth 96h: inhibits malaria parasite growth, 96 h. hit rate 6.9% among 320,000. AID 504834. Potency, µM (titrated, usually from 28.7 µM), without a hit: top-dose activity change, negative = inhibition, actives largely listed as inhibitors. P. falciparum luciferase reporter growth, 96 h; also: potency is read from the fitted curve at half-maximal effect
#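 Two parasite generations (96 h, 37 C, 5% CO2) of compound exposure in infected erythrocytes (0.05% parasitemia, 2% hematocrit). Luciferase-reporter P. falciparum; decreased luminescence indicates inhibited growth, aimed at apicoplast-acting delayed death.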
# Numbers without * were called inactive; ? = inconclusive; . = no result shown. Unless noted, calls follow the shape of the dose curve; as a rule, active = well fitted curve in the direction sought with a large enough effect; inconclusive = small, poorly fitted or top-dose-only effect, or another doubt; inactive = no such curve, though single readings can be large; an effect the other way counts as inactive or inconclusive. % is scaled to controls: 0 for no effect and ±100 for the full control effect.
SMILES,Sm TGR inh,Pf growth 48h,HCMV antiviral,FBPA Giardia inh,Pf growth 96h
COCCNC(C)(CCCCC(=O)O)c1nnnn1-c1c(C)cccc1Cl (centres undefined),.,.,-9,.,.
CC(C)Cn1c(N)c(C(=O)COC(=O)c2nccnc2N)c(=O)n(C)c1=O,-4%,?,0,.,-22%
CCSc1ccc2cc(OC)ccc2[n+]1CC,?,0.74µM*,?,-6%,?
Cc1cc(NC(=O)CSCC(=O)N(C)Cc2c(F)cccc2Cl)no1,4%,?,-10,.,?
COCCn1c(SC(C)C(=O)NC2CCCCC2C)nc2ccccc2c1=O (centres undefined),-8%,6%,.,.,-26%
Cc1cc2c(cc1C)C(c1cccc(F)c1)CC(=O)N2 (centres undefined),3%,-3%,7,1%,13%
Cc1cc(C(=O)OC(C)C(=O)NC2CCCCC2C)c2ccccc2n1 (centres undefined),.,.,-40,.,.
CCCCN(CCCC)CCCNC(=O)c1ccc2nc(N3CCCCC3)sc2c1,28µM*,.,58,.,.
Cc1cc(C)c(S(=O)(=O)N2CCN(C(=O)C(C)Cn3cncn3)CC2)c(C)c1 (centres undefined),0%,-2%,-18,1%,-5%
Cc1ccc(C2C=C(c3ccc4c(c3)OCO4)Nc3ncnn32)cc1 (centres undefined),?,?,-8,1%,12µM*
CCc1cc(C(=O)N2CCCC(C(=O)c3cccc4ccccc34)C2)n(C)n1 (centres undefined),4%,3%,-60*,0%,?
Cc1cccc(C(=O)N=c2c(C#N)cc3c(=O)n4cccc(C)c4nc3n2Cc2ccco2)c1,45µM*,.,-31,-22%,13µM*
CCOc1ccc(CCNc2cc(C)nc3ncnn23)cc1OCC,-4%,-3%,-26,1%,?
COC(=O)c1oc2ccccc2c1NC(=O)c1ccccc1O,.,10µM*,-19,-4%,54%
Cc1ccc(C(=O)O)cc1NC(=O)C1CCCN1S(=O)(=O)c1cccc2nsnc12 (centres undefined),2%,.,9,-8%,17µM*
O=[N+]([O-])c1ccc(C=CC=Cc2ccccc2)cc1,.,.,38,.,.
COC(=O)C1=C(NC(=O)c2ccccc2C)CCS1,-25%,8%,35,2%,6%
CCOC(=O)c1nnn(-c2ccc([N+](=O)[O-])cc2[N+](=O)[O-])c1C,-26%,12µM*,-18,?,2%
COc1cccc(CNC(=O)C2Cc3cc(S(=O)(=O)N4CCCCCC4)ccc3N2C(C)=O)c1 (centres undefined),-1%,.,21,.,.
Cc1ccc(C)c(NC(=O)CSc2nc(=O)n(Cc3ccccn3)c3c2CCC3)c1,6%,.,2,.,.
O=C(Nc1ccc(Cl)c(Cl)c1)c1cccc(S(=O)(=O)NCc2cccnc2)c1,7%,4%,-95*,9%,?
COc1ccc(CNC(=O)c2oc3ccc(S(=O)(=O)N4CCOCC4)cc3c2C)cc1,1%,12µM*,?,6%,?
O=C1C=C2C=CC3C[C@@]2(O1)C1CCCCN31 (some centres undefined),.,12µM*,.,5%,2.7µM*
COc1ccc(CCn2c(=N)c(C(=O)NC3CCCC3)cc3c(=O)n4cccc(C)c4nc32)cc1,0%,0.83µM*,-33,.,0.52µM*
Cc1nn(C)c(C)c1CNC(=O)c1cc2n(n1)C(C(F)(F)F)CC(c1cccs1)N2 (centres undefined),-7%,-6%,-69*,-6%,7.4µM*
Oc1c(Br)cc(Br)cc1-c1nc2ccccc2s1,45µM*,.,29,.,.
Cc1ccccc1C(=O)OCn1nnc2ccccc2c1=O,-8%,-1%,?,2%,8.3µM*
Cc1cccn2c(=O)c3cc(C(=O)NCc4ccccc4)c(=N)n(CCCN4CCOCC4)c3nc12,.,.,-31,.,.
CCOc1ccc(CCNC(=O)CN2C(=O)NC3(CCCCC3)C2=O)cc1OCC,10%,-6%,-31,.,50%
CCOC(=O)c1[nH]c(C)c(C(=O)OCC(=O)N2CC(=O)Nc3ccccc32)c1C,-7%,?,-11,5%,9.3µM*

# Screens (PubChem BioAssay)
